Screening data: PubChem, National Center for Advancing Translational Sciences (NCATS)
FBPA Giardia inh = Giardia lamblia aldolase inhibition. purified Giardia FBPA. Potency, µM (highest dose often 59.6 µM), for inactives: at the top dose activity, negative = inhibition, hits mostly inhibitors. 290,000 compounds, 0.71% hits. AID 2451; also: potency is read from the fitted curve at half-maximal effect; % is scaled to controls: 0 for no effect and ±100 for the full control effect; nearly all actives have a fitted effect of over 55% in size
Target sequence (A8B2U2 whole entry, looked up): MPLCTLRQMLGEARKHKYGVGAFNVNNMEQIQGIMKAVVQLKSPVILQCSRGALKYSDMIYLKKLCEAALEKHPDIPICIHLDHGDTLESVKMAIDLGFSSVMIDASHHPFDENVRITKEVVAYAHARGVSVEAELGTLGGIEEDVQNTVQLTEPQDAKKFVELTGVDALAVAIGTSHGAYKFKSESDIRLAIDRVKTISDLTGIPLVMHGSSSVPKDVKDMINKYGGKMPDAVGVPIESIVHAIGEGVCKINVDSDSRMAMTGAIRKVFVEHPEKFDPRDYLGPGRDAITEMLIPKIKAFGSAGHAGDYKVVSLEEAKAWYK
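40 nM FBPA preincubated 10 min at RT with compound (up to 57.5 uM final), then substrate plus GAPDH/TPI/NAD/arsenate coupling and diaphorase/resazurin added. Fluorescence read after 20 min at RT, 525/598 nm.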
Cycloheximide cs = counter-screen hit for Shiga toxin inhibitors, cycloheximide; 300,000 compounds, 12% hits; max response, %; cell reporter, cycloheximide protein synthesis inhibition counterscreen; AID 2314; in the data active = max response mostly above about 13%, no sharp cut-off; inactive = mostly below about 14%; also: read at 38.3 µM for the half of the compounds with a filed dose; 0% is about no effect
LmPK inhibitor = LmPK (Leishmania mexicana) enzyme inhibition. Q27686. purified LmPK, Kinase-Glo ATP luminescence, 1 h. Potency, µM (titrated, usually from 57.5 µM), inactives show top-dose activity change, negative = inhibition, most hits filed as inhibitors. 290,000 compounds, 0.37% hits. AID 1721; also: potency is read from the fitted curve at half-maximal effect; % is scaled to controls: 0 for no effect and ±100 for the full control effect
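ATP generated from ADP (0.1 mM) and PEP (0.5 mM) by 0.1 nM LmPK over 1 h at room temperature (pH 7.2 imidazole buffer) was detected by coupled luciferase luminescence. Values were normalized to uninhibited and no-enzyme wells.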
RE007 growth inh = less growth of the S. pombe RE007 Vpr strain; S. pombe RE007 Vpr strain, BacTiter-Glo ATP luminescence, 24 h; Potency, µM (highest dose often 92.2 µM), without a hit: at the highest dose activity change, negative = less growth, hits mostly inhibitors; 360,000 compounds, 0.21% hits; AID 651644; active = well fitted falling curve with a large enough effect; inconclusive = small, poorly fitted or top-dose-only effect; inactive = no such curve, though single readings can be large or run the other way; also: potency is read from the fitted curve at half-maximal effect; % is scaled to controls: 0 for no effect and ±100 for the full control effect; nearly all actives have a fitted effect of over 50% in size
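Fission yeast strain RE007, carrying one chromosomally integrated HIV-1 vpr copy, was seeded at OD 0.01 in PMG+AL medium with 23 nL pinned compound. After 24 h at 30 °C and 99% humidity, viability was read by BacTiter-Glo luminescence.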
Shiga toxin inh = Shiga toxin inhibition. Vero cells, Shiga toxin protein synthesis inhibition reporter. inhibition, % at 38.7 µM. 290,000 compounds, 9.2% hits. AID 2315; in the data active = inhibition mostly above about 28%, no sharp cut-off; inactive = mostly below about 43%; also: 0% is about no effect
Tb PYK inh = inhibitors of Trypanosoma brucei pyruvate kinase. 410,000 compounds, 0.12% hits. TbPYK enzyme, Kinase-Glo Plus ATP luminescence, 45 min. Q57TT1. Potency, µM (doses to about 76.8 µM), inactives show at the top dose activity, negative = inhibition, hits mostly inhibitors; also: potency is read from the fitted curve at half-maximal effect; % is scaled to controls: 0 for no effect and ±100 for the full control effect; nearly all actives have a fitted effect of over 50% in size
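ADP (130 uM final) triggers the TbPYK reaction after compound addition; incubation is 45 min at room temperature. Kinase-Glo Plus is then added and luminescence imaged. Normalized data are fitted to concentration-effect curves.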
* hit, by the source's call; ? = inconclusive; . = not tested or not shown; + = active, no number; [ ] = remark or other dose. The sample as a whole holds a higher share of hits than the screen did. Unless noted, calls follow the shape of the dose curve; as a rule, active = well fitted curve in the direction sought with a large enough effect; inconclusive = small, poorly fitted or top-dose-only effect, or another doubt; inactive = no such curve, though single readings can be large; an effect the other way counts as inactive or inconclusive.

SMILES	FBPA Giardia inh	Cycloheximide cs	LmPK inhibitor	RE007 growth inh	Shiga toxin inh	Tb PYK inh
Cc1ccccc1-c1ccc(C(=O)NCc2ccccc2)o1	1.9%	13.6*	0.3%	-5.3%	10.8	7.1%
CSCC[C@H](NC(=O)[C@H](CC(C)C)NC(=O)CNC(=O)[C@@H]1CCCN1C(=O)[C@H](Cc1ccccc1)NC(=O)[C@H](Cc1ccccc1)NC(=O)[C@H](CC(=O)O)NC(=O)[C@H](Cc1cnc[nH]1)NC(=O)[C@H](CCSC)NC(=O)[C@@H](N)CC(=O)O)C(N)=O	-0.3%	-4.1	.	.	-5.6	.
N#Cc1c2n(c(=S)n(-c3ccc(OC(F)F)cc3)c1=O)CCCCC2	-5.7%	-4.7	8.4%	0.9%	20.3	-11.8%
CNC(=S)N/N=C1\CC(c2ccccc2)Oc2ccccc21 (stereo unspecified)	-4.4%	8.5	-0.7%	-4.3%	17.7	-2.9%
CSCCC(C(=O)Nc1c(C)cccc1C)N1CCN(c2ccc(C(F)(F)F)cn2)CC1 (stereo unspecified)	.	.	.	-1.7%	.	1.2%
CCC(C(=O)Nc1ccc(C(C)=O)cc1)n1cnc2nc3c(cc2c1=O)CCCC3 (stereo unspecified)	.	.	.	.	.	7.7%
Cc1cccc(C(=O)NCC(=O)NNC(=O)c2ccccc2O)c1	.	.	.	3.4%	.	-0.6%
COc1ccc(Br)c(-c2nnc(CS(=O)(=O)c3ccccc3)o2)c1	.	36.0*	-0.4%	-3.5%	88.7*	-3.2%
O=C(/C=C/c1ccc(Cl)cc1)NC1CC2CCC1C2 (stereo unspecified)	-22.8%	25.7*	0.7%	4.8%	128.8*	0.9%
COc1ccccc1OCC(=O)Nc1ccc2c(c1)OCO2	-10.0%	25.2*	-1.5%	-16.3%	65.8*	2.2%
CCOc1ccc(S(=O)(=O)Nc2ccc3c(c2)OCO3)c2cccnc12	-11.4%	23.2*	2.1%	-19.3%	18.7	-11.9%
O=C(CSc1nccn1Cc1ccccc1)Nc1nccs1	0.3%	37.2*	-8.3%	2.1%	+	-4.3%
COc1ccc(OCc2cccc(C(=O)Nc3ccc(CN4CCCCC4)cc3)c2)cc1	4.2%	126.7*	1.0%	-10.3%	+	3.2%
Cc1cc2c(C)nc(N/N=C/c3ccc(F)cc3)nc2o1	-27.7%	17.9*	-0.2%	2.2%	25.1	-7.4%
COc1ccc(NCC(=O)NN=C2CCS(=O)(=O)c3ccc(F)cc32)cc1	.	.	.	2.3%	.	-4.4%
Cc1ccc(C(=O)O)cc1NC(=S)NCCc1ccccc1	?	-1.9	1.2%	-12.1%	2.2	10.3%
COC(=O)c1ccc(N2OC3(C)C=CC2CC3)cc1 (stereo unspecified)	0.8%	56.1*	4.2%	3.0%	+	-7.6%
COc1cccc(-c2cc(=O)c3ccccc3o2)c1N	-7.3%	.	.	.	.	.
c1ccc(-c2nc(N3CCCCCC3)c3ccccc3n2)nc1	4.1%	-2.1	1.7%	22.7%	-5.0	0.6%
NC(=O)c1c(NC(=O)COC(=O)c2ccc(S(=O)(=O)Nc3ccccc3)cc2)sc2c1CCCC2	1.5%	-1.5	2.3%	-13.3%	-6.3	4.1%
Cc1ccc(N(CC(=O)NC2CCCCC2)S(=O)(=O)c2cccs2)cc1	.	-13.1	-14.3%	1.9%	-7.3	0.2%
OCC[C@H]1C[C@@H](O)[C@H](O)[C@]2(Cc3ccccc3CCO2)O1	.	.	.	6.9%	.	-2.9%
O=[N+]([O-])c1ccccc1/C=N/n1c(C2CCCCC2)n[nH]c1=S	-1.7%	34.4*	-19.1%	27.2%	86.9	?
Cc1c(C(=O)N2CCCC2)c(S(=O)(=O)Nc2ccccc2)c(C)n1C	3.5%	4.5	-2.4%	4.5%	-1.5	2.7%
Cc1nn(C)cc1S(=O)(=O)Nc1ccccc1Br	-1.2%	5.5	-1.0%	-0.6%	-6.0	1.1%
CCOc1cc(/C=N/O)ccc1OCc1ccc(C)cc1	?	26.8*	-3.6%	-25.9%	+	0.3%
C/C(=N\NC(=S)NCc1ccccc1)c1ccc2c(c1)OCCO2	0.1%	18.2	11.7%	-12.0%	92.8*	0.1%
COc1ccc(NC(=O)CN2C(=O)NC(C)(c3ccccc3)C2=O)c(OC)c1 (stereo unspecified)	-3.3%	4.4	5.2%	-2.7%	19.1	2.3%
O=C(N=C1c2ccccc2CN1c1ccccc1)c1cccc([N+](=O)[O-])c1	-5.5%	18.5*	-0.1%	4.2%	34.7	3.3%
CC(C)C(O)(C#CCN1CCCCCC1)c1ccccc1 (stereo unspecified)	3.4%	14.5*	4.2%	0.0%	-6.3	-1.0%
